Screens (PubChem)
Only some compounds are listed: those with a hit (about 1.2% of all), similar ones and a draw of the others.
Platelet DG rel: platelet dense granule release activity; human platelet-rich plasma, SFLLRN dense granule ATP release, luminescence; hit rate 0.22% among 300,000; inhibition, %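 (compounds screened at 7.5 µM in platelet-rich plasma)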; AID 1663;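 active = mean replicate score, as percent of positive control, at or above 50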
SKN-1 block: inhibitors of C. elegans SKN-1; hit rate 0.49% among 360,000; inhibition, % at 21.8 µM; C. elegans VP596 Pgst-4::GFP/RFP ratio, acrylamide-induced, 24 h;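 active = interference check ratio from 0.5 to 1.5 plus GFP to RFP signal ratio inhibition reaching or exceeding a fixed threshold, cut at about 30% in these data, passing the limit was not always enough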
ABCB6 inh 2: inhibitors of human ABC transporter ABCB6; Q9NP58; K562-ABCB6 porphyrin accumulation, flow cytometry, 1 h; stronger effect = lower value; fluorescence ratio to DMSO, % at 10 µM; hit rate 0.19% among 360,000; AID 602162;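 active = fluorescence ratio to DMSO below 75%, the collection mean minus 3 SD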;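 also: signal is porphyrin accumulated inside mitochondria; 100% equals median channel fluorescence of DMSO control wells; lower ratio means ABCB6 inhibition with less porphyrin fluorescence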
VLA-4 inh: inhibition in a human VLA-4 binding assay. VLA-4 expressing cells, ligand binding flow cytometry. AID 2557. inhibition, % (about 7 µM as worked out from the volumes in the protocol). P13612. hit rate 0.2% among 330,000; in the data active = inhibition above about 50%
Target sequence (P13612 whole entry, looked up): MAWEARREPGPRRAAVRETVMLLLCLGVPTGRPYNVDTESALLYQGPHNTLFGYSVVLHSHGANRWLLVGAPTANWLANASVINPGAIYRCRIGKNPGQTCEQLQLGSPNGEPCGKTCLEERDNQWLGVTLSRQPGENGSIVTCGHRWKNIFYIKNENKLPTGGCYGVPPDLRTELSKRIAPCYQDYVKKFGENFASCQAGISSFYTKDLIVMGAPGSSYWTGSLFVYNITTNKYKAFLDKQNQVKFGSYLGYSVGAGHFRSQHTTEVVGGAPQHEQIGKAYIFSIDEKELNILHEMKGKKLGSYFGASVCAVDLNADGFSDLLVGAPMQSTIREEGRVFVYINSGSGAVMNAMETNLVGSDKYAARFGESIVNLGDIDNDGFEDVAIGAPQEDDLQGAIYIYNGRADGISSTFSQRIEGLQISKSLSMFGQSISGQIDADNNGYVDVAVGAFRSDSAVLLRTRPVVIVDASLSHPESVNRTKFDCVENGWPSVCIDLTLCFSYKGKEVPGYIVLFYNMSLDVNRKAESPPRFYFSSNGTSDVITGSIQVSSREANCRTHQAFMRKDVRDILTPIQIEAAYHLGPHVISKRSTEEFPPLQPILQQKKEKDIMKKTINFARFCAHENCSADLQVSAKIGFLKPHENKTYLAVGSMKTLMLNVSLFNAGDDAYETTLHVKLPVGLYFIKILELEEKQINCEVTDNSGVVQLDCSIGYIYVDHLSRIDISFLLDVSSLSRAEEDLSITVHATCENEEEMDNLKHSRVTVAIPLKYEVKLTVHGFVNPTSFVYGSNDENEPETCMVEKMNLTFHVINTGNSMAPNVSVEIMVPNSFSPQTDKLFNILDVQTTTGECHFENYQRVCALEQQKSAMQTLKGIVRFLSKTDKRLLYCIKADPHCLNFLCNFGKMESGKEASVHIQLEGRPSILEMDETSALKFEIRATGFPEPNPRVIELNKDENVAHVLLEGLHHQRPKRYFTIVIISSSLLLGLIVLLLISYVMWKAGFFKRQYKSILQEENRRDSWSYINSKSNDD
CR mimetic SO: yeast age-related superoxide inhibition as caloric restriction mimetic | S. cerevisiae aged cells, superoxide DHE fluorescence; stronger effect = lower value | AID 2690 | hit rate 0.18% among 330,000 | superoxide response (% of plate mean), % at 10 µM;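 active = superoxide response under a set limit, about three screen SD below normal, cut at about 65% in these data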;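 also: yeast aged for seven days with compound at 30 °C before DHE staining; 100% = average MFI of all compound-treated wells on the plate with controls excluded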
VLA-4 mod pick: human VLA-4 allosteric modulation in cherry picked compounds. hit rate 2% among 1,300. inhibition, % at 6.7 µM. U937 cells, HUTS-21 LIBS mAb binding, flow cytometry; LDV ligand present at threefold Kd. AID 2813. shares compounds with VLA-4 inh; in the data active = inhibition above about 40%;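 also: 0% = ligand without compound and 100% = no ligand background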
Numbers without * were called inactive; / = not tested or not shown.

SMILES	Platelet DG rel	SKN-1 block	ABCB6 inh 2	VLA-4 inh	CR mimetic SO	VLA-4 mod pick
Cc1ccc(NC(=O)CN2CCc3cc4c(cc3C2)OCCCO4)cc1	-9.8	11.9	84.0	54.6*	112.1	2.7
O=C(Nc1cccc(F)c1)Nc1ccc2c(c1)OCO2	11.5	-0.8	97.0	5.2	96.8	/
O=c1c(O)c(-c2cc(O)c(O)c(O)c2)oc2cc(O)cc(O)c12	/	-7.6	99.0	56.1*	114.9	5.1
COc1ccccc1-c1cc(C(F)(F)F)nc(S(=O)(=O)CCCC(=O)N2CCCCC2C)n1 (stereo unspecified)	-1.1	-9.5	92.0	49.8*	85.3	14.3
COCCN1CC(=O)N2C(c3cccc(C)c3)c3[nH]c4ccccc4c3C[C@H]2C1=O (stereo partly specified)	-9.4	7.3	96.0	41.3	108.5	-2.8
COc1ccccc1NC(=O)N1CCN(c2ccccn2)CC1	-7.3	-0.5	97.0	52.3*	99.1	-3.9
COC(=O)C1=CN(c2ccc3c(c2)OCO3)C(N)=C(C#N)C1c1ccc(-c2ccccc2)cc1 (stereo unspecified)	/	-1.0	/	/	/	/
CCOC(=O)c1c(O)c2ccccc2n(-c2ccccc2)c1=O	/	12.3	103.0	-7.3	89.7	/
CCOc1c(Br)cc(/C=C(\C#N)C(=O)NC2CC2)cc1OC	11.2	22.6	99.0	0.0	95.2	/
CC1(C(=O)NS(=O)(=O)c2cccc(Cl)c2)CCN1C(=O)c1ccccc1CCc1ccccc1 (stereo unspecified)	/	5.3	100.0	/	/	/
COc1ccc(Cl)cc1Cn1c(C)c(C(=O)NCc2ccc(F)cc2)sc1=O	/	8.5	106.0	/	/	/
N#Cc1ccc(NC(=S)N2CCC3CC2c2cc(-c4ccc5c(c4)OCO5)ccc23)cc1 (stereo unspecified)	/	10.4	96.0	/	/	/
CN(CC(=O)Nc1cccc(F)c1)C(=O)Cn1c(=O)oc2ccccc21	/	3.9	96.0	13.6	85.2	10.9
C/C(=N\NC(=O)c1ccncc1)c1cc2ccccc2oc1=O	-33.9	-3.5	94.0	10.0	95.3	/
Cc1cc(C)n2nc(C)c(-c3ccccc3)c2n1	-0.7	-10.5	98.0	-18.4	103.8	/
O=C(c1cc(Br)ccc1Cl)N1CCN(c2ccc(N3CCOCC3)nn2)CC1	-15.4	7.5	90.0	50.8*	103.7	2.7
CN(C)c1ccc(N=Nc2cccc3ccoc23)cc1	0.3	28.7	96.0	-2.1	94.8	/
Cc1cccc(C)c1OCC(=O)Nc1ncn[nH]1	-0.3	-6.2	97.0	52.3*	119.2	-7.7
Cc1cc2ccccc2n1CCNC(=O)C1CCCCC1	0.2	58.8	100.0	-7.0	85.3	/
COC(=O)Cc1ccc(NC(=O)c2ccc(C)c(C)c2)cc1	0.4	15.3	99.0	60.1*	95.8	10.9
CCOc1ccc(Oc2c(/C=N/NC(=O)COc3ccccc3OC)c(C)nn2-c2ccccc2)cc1	-12.5	3.0	94.0	46.1	97.0	2.9
COC(=O)C1=CN(c2ccc(N3CCOCC3)cc2)C(N)=C(C#N)C1c1cccc(F)c1 (stereo unspecified)	/	11.7	/	/	/	/
CCOc1ccc(C(=O)c2cc([N+](=O)[O-])ccc2N2CCOCC2)cc1	0.3	12.0	101.0	50.8*	96.6	49.0*
COc1ccc(NC(=O)C(c2cc3ccccc3o2)n2c(=O)c(-c3cc4ccccc4[nH]3)nc3ccccc32)cc1 (stereo unspecified)	/	14.0	/	/	/	/
CCCCOc1ccc(C)cc1CN(CCO)CCO	-0.7	6.7	99.0	3.0	105.6	/
SMILES	Platelet DG rel	SKN-1 block	ABCB6 inh 2	VLA-4 inh	CR mimetic SO	VLA-4 mod pick
CCOC(=O)c1ccc(-c2ccc3ncnc(NCc4csc(C)n4)c3c2)o1	/	3.7	88.0	/	/	/
c1ccc(-c2sc3ccccc3c2-c2ccc(OCCN3CCOCC3)cc2)cc1	/	-8.5	83.0	6.0	88.5	-4.9
Nc1sc(Cc2ccccc2)cc1C(=O)c1c(-c2ccccc2)[nH]c2ccccc12	/	14.2	/	/	/	/
COC(=O)C(C)Oc1ccc(Oc2nc(Cl)ccc2Cl)cc1 (stereo unspecified)	0.9	10.6	97.0	51.6*	104.1	-8.2
COc1ccc(NC(=O)C(C2CC2)n2c(=O)c(-c3ccccc3)nc3ccccc32)cc1 (stereo unspecified)	/	5.9	/	/	/	/
CCCc1cc(=O)[nH]c(SCC(=O)N(C)C2CCCCC2)n1	/	13.5	99.0	2.4	83.5	/
COc1ccc(C2=NN(C(=O)c3cccs3)C(c3ccccc3O)C2)cc1 (stereo unspecified)	16.8	-3.4	97.0	3.1	92.7	/
COC(=O)CCCNC(=O)c1ccc2oc(CCCc3ccccc3)nc2c1	-3.9	17.4	96.0	8.9	93.7	/
COc1ccccc1Cc1c(-c2ccco2)nc2ccc(Br)cn12	/	-9.9	101.0	/	/	/
COC(=O)C1=CN(c2ccc(OC)cc2OC)C(N)=C(C#N)C1c1cccc([N+](=O)[O-])c1 (stereo unspecified)	/	17.4	/	/	/	/
COc1ccc(C(=O)Nc2nncs2)cc1S(=O)(=O)N1CCOCC1	11.7	-1.2	97.0	58.8*	99.6	-3.5
CCOC(=O)[C@]12CCCC=C1N(Cc1ccc3c(c1)OCO3)C(=O)[C@H](CC(=O)N1CCCCC1)C2	/	23.7	93.0	/	/	/
CC(C)(C)c1ccc(CC(=O)N2CCC2(C)C(=O)O)cc1 (stereo unspecified)	/	-0.9	95.0	/	/	/
Cc1ccc(/C=N/NC(=O)CNC(=O)c2ccc(C)c([N+](=O)[O-])c2)o1	-1.0	-1.1	91.0	0.4	95.5	/
COc1cc(CCCN2C(=O)C(=O)NC[C@@H]2c2ccccc2)cc(OC)c1OC	-2.5	8.9	97.0	52.3*	96.4	4.7
COc1ccc(NC(=O)c2cc(C3CCCCN3C(=O)c3cccs3)on2)c(C)c1 (stereo unspecified)	/	3.9	102.0	/	/	/
Cc1ccc(F)cc1C(=O)N1CCCCC1c1cc(C(=O)Nc2cccc(C#N)c2)no1 (stereo unspecified)	/	3.4	100.0	/	/	/
Cc1ccccc1NS(=O)(=O)c1ccc(Cl)cc1	0.3	0.1	107.0	-7.3	104.3	0.4
CCOc1c(OC)cccc1C1CC(=O)Nc2cc3c(cc21)OCCO3 (stereo unspecified)	4.7	10.8	93.0	-10.4	102.7	-5.8
COc1ccc(OC)c(CN2C(=O)CSCC2(C)C(=O)NC(C)C)c1 (stereo unspecified)	/	12.6	/	/	/	/
COc1ccc(C2=CC(=O)N(Nc3ccccc3)C2=O)cc1	10.7	-6.8	91.0	18.1	77.9	/
CCCCNC(=O)c1c(N)[nH]c(C(=O)c2ccccc2)c1-c1ccc(Cl)cc1	/	-4.0	103.0	/	/	/
COc1ccc2nc(Cl)c(C=O)c(N3CCOCC3)c2c1	/	16.2	99.0	/	/	/
Cc1ccc2oc(-c3ccccc3)nc2c1	18.6	26.4	101.0	94.2*	99.0	4.7
CCc1ccccc1NC(=O)C1NC(=O)CC1c1ccccc1 (stereo unspecified)	-1.6	-3.0	93.0	56.0*	96.6	3.7
O=c1c2[nH]c3ccc(Br)cc3c2ncn1Cc1ccncc1	5.0	/	/	6.4	83.4	-9.5
Cn1c(=O)n(C)c2cc(S(=O)(=O)NCc3ccco3)ccc21	10.9	-8.8	98.0	4.4	70.2	/
